Results taken from PubChem BioAssay AID777 (Sanford-Burnham Center for Chemical Genomics, 2007).
Out of some 96,000 compounds screened, about 19,000 (20%) were called active. Not all results are given here. Unmarked numbers belong to inactive results.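 How the source made its calls: active means blocking of liver enzyme CYP2C9 beyond about 50% at 5 µM (limit read from the data); inactive means the rest.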

molecular target: Cytochrome P450 2C9 (Homo sapiens) (UniProt P11712); test: blockers of cytochrome P450 2C9 activity – biochemical, luminescence, ADME assay, primary screen (AID 777); settings: CYP2C9 Supersomes, luciferin-H conversion, at 5 µM, stronger effect = higher value
Sequence (P11712 whole entry, looked up): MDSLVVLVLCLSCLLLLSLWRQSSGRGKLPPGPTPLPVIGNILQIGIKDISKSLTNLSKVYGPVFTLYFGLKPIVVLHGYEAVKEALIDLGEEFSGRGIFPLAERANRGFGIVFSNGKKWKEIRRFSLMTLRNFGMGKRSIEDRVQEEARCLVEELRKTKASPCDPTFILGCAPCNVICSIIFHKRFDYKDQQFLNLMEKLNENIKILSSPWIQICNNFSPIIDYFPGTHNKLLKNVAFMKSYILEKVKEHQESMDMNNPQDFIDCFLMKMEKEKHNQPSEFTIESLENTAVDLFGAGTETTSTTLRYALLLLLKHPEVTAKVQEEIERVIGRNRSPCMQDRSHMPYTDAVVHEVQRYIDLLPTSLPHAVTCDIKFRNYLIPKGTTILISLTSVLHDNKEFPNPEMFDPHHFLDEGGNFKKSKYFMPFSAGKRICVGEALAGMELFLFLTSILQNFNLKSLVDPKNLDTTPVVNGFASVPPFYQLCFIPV

SMILES	inhibition
O=C(Nc1ccccc1)N1CCN(Cc2ccccc2)CC1	14.6%
COc1cc(C(=O)N2CCN(C/C=C/c3ccccc3)CC2)cc(OC)c1C	67.7% (active)
C=CCn1c(Cn2nnc3ccccc32)nnc1SCC(=O)N/N=C/c1cc(Br)cc(OC)c1O	54% (active)
COc1ccc(CCn2c(-c3ccco3)nc3nc4ccccc4nc32)cc1OC	34.7%
COc1ccc(OCCCC(=O)Nc2nnc(C3CCCO3)s2)cc1 (configuration not stated)	45.3%
CC1(C)Oc2ccc3ccc(=O)oc3c2/C(=C/NCCO)C1=O	4.1%
COc1cc(/C=C(/NC(=O)c2ccccc2)C(=O)Nc2cccc(O)c2)c([N+](=O)[O-])cc1OC	16.6%
Nc1c(-c2cccc(Cl)c2)cnn1-c1cccc([N+](=O)[O-])c1	4.4%
C=CCNC(=O)c1cc(-c2ccccc2O)on1	-48.2%
CCCc1nc2ccccc2c(C(=O)OCC(=O)c2ccc3c(c2)NC(=O)CO3)c1CC	-20.4%
COc1ccc(OC)c(NC(=O)CSc2nc(N)c(-c3ccccc3)c(=O)[nH]2)c1	29.2%
Cc1ccc(C2NC(=S)NC3=C2N2CCC3CC2)cc1 (configuration not stated)	1.3%
CCN(c1ccccc1)S(=O)(=O)c1ccc(C(=O)Nc2nccs2)cc1	23.3%
CCOc1cc(/C=N/n2cnnc2)c(Br)cc1O	43.2%
CCCc1[nH]nc2c1C(c1ccc(OC(=O)c3ccco3)cc1)C(C#N)=C(N)O2 (configuration not stated)	52% (active)
CNC(=O)n1ccc(C(=O)N2CCCCC2)n1	-19.7%
CCOc1cc(C(=O)N2CCc3cc(OC)c(OC)cc3C2)ccc1OC(F)F	30.7%
Cc1cc(-c2ccccc2)n2nc(C)c(-c3ccccc3)c2n1	-9.3%
Cc1csc(NC(=O)NC2(C(F)(F)F)Oc3ccccc3O2)n1	-6.5%
Cc1cccc(-n2ncc(C#N)c2-n2cccc2)c1	39.8%
CCn1c(O)c2ccc(C(=O)N=NC(=O)c3cccnc3)cc2c1O	-3.1%

SMILES	inhibition
CC(=O)Nc1ccc(S(=O)(=O)Nc2nc3n(n2)C(c2ccccc2)CC(=O)N3)cc1 (configuration not stated)	-3.6%
CCCc1[nH]nc2c1C(c1ccc(Br)s1)C(C#N)=C(N)O2 (configuration not stated)	33%
COc1cc(=O)[nH]c(=O)n1C(=O)Cc1ccccc1	11.7%
O=C(CN1C(=O)NC2(CCCCC2)C1=O)NCCC1=CCCCC1	-1.7%
CCN1CCN(c2ccc([N+](=O)[O-])cc2C(=O)c2ccc(Cl)cc2)CC1	-60.5%
Nc1nonc1-c1nc2ccccc2n1Cc1ccc(F)cc1	27.7%
CCOc1c2ccc(C(=O)NCc3ccc4c(c3)OCO4)cc2nn1C	41.4%
CCCCSc1nnc(-c2ccc(C)cc2)o1	31.3%
CC(=NCc1ccco1)c1c(C(F)(F)F)[nH]n(-c2nc3ccccc3s2)c1=O	64.2% (active)
N#Cc1nc(Cc2ccccc2)oc1NCCc1ccccc1	39.2%
CCC12CN3CC(CC)(CN(C1)C31C(=O)N(C)c3ccc(C)cc31)C2=O (configuration not stated)	3.6%
COCCNS(=O)(=O)c1cc(Br)ccc1OC	-13.7%
CCCCN(C)Cc1c(C)[nH]c2ccc(Cl)cc2c1=O	-10.7%
CCN(CC)CCn1c(=S)[nH]c2ncccc2c1=O	16.3%
COc1ccccc1Nc1nc(N)nc(CN(C)C2CCCCC2)n1	-18.4%
Fc1ccc(Cn2nnnc2C(c2cccs2)N2CCCCCC2)cc1 (configuration not stated)	83.4% (active)
O=C(c1cccc(F)c1)N1CCN(c2ccc([N+](=O)[O-])c(N3CCCCC3)c2)CC1	80.7% (active)
Cc1cc(NC(=O)CCC(=O)N(c2cccc(F)c2)C(C(=O)NC2CCCC2)c2ccncc2)no1 (configuration not stated)	77.9% (active)
O=C(C1CCCO1)N1CCC(c2nc3ccccc3[nH]2)CC1 (configuration not stated)	-3.1%
CC1(C)C2CCC1(C)C(OC(=O)CCn1ccnc1)C2 (configuration not stated)	95.6% (active)
Cc1ccc(C(=O)N/N=C/c2sc(=O)n(Cc3cccc(C(=O)O)c3)c2Cl)cc1	12.3%

SMILES	inhibition
Cc1ccc(NC(=S)NC(=O)c2ccc(-c3ccccc3)cc2)c(C)c1	19%
CCC(=O)Nc1ccc(C(=O)Nc2ccc3c(c2)C(=O)N(CC2CCCO2)C3=O)cc1 (configuration not stated)	18.8%
CN1/C(=c2/s/c(=C3/C(=O)N(c4ccccc4)NC3=Nc3ccccc3)n(C)c2=O)C(C)(C)c2ccccc21	19%
C/C(CC(O)(/C=N/O)c1ccccc1)=N\O (configuration not stated)	-33%
CCC(C)NC(=O)C1CCC(=O)N1Cc1ccc(C)cc1 (configuration not stated)	3.2%
COCCCNCC(=O)Nc1sc(C)c(C)c1C(=O)OC	39.5%
CC(NC(=O)c1ccco1)C(=O)Nc1nc(-c2ccccn2)cs1 (configuration not stated)	9.7%
NC(=O)C1(N2CCCCC2)CCN(C(=S)Nc2ccc(Cl)cc2)CC1	20.5%
CC(Sc1nncn1C)C(=O)Nc1ccccc1-c1ccccc1 (configuration not stated)	15.8%
COc1ccc2c(CC(=O)Nc3nnc(C4CC4)s3)coc2c1	24.7%
CCCCSc1nc2c(c(=O)n1CC)SC(C)C2 (configuration not stated)	51.2% (active)
CC1CCC(NC(=O)c2ccc(N3CCCC3=O)cc2)CC1 (configuration not stated)	5.2%
COc1ccc(CCNC(=O)c2cc3sccc3n2C)cc1OC	26.8%
O=C(CCCn1c(SCC(=O)c2ccccc2)nc2ccccc2c1=O)NCC1CCCO1 (configuration not stated)	91.9% (active)
O=C(Nc1nc2cc3c(cc2s1)OCCO3)c1cccc(S(=O)(=O)N2CCOCC2)c1	50.9% (active)
Cc1ccc(-n2c(SCC(=O)NCc3ccc4c(c3)OCO4)nnc2-c2cccnc2)c(C)c1	62.7% (active)
O=C1c2ccccc2C(=O)N1CCc1nn[nH]n1	0.5%
CCN1C(=O)C(CC(=O)Nc2cc(C)ccc2C)SC1=Nc1ccc(S(N)(=O)=O)cc1 (configuration not stated)	90.8% (active)
Cc1ccc(C)c(NC(=O)C2CC(=O)N(C(C)C)C2)c1 (configuration not stated)	-14.4%
COc1cc(-c2nnc(Cn3cc(C(F)(F)F)ccc3=O)o2)cc(OC)c1OC	12%
